ALR H2O2 inh = blocks human ALR sulfhydryl oxidase activity | purified ALR, DTT oxidation, H2O2 HRP-luminol luminescence | inhibition, % (concentration not given with the values) | 3.8% of 290,000 active | P55789;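 active means mean replicate inhibition above about 79%, with every replicate also reaching it, limit read from the data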
Target sequence (P55789 whole entry, looked up): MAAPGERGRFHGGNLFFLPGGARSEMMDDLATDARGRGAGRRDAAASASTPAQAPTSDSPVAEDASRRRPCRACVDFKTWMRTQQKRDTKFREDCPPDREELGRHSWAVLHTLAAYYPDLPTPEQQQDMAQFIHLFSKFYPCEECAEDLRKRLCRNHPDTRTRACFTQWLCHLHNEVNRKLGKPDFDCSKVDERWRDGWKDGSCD
Mot1-301 SUMO = inhibitors of SUMOylation pathway: yeast Mot1-301 growth rescue; S. cerevisiae Mot1-301 growth rescue, ATP luminescence, 38.5C; percent above DMSO median, 100 means doubled; growth rescue, % at 18.8 µM; 1% of 320,000 active;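 active means every valid replicate shows activation above 250% relative to neutral control wells; inactive means the rest, any valid replicate at or below 250%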;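 further: OY570 slx delta 5 strain wells were the positive control but not used for scaling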
HIF activator = HIF pathway transcriptional activation; U2OS HRE-luciferase reporter, luminescence; normalized: DMSO 0%, desferrioxamine 100%; 0.32% of 300,000 active; activation, % at 7.5 µM (by protocol);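 active means mean activation of at least 10% of the iron chelator positive control signal, with at least half of replicates also reaching 10%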
AI-2 QS mod = Vibrio harveyi AI-2 quorum sensing modulation; activity change, % at 7.5 µM; 0.4% of 300,000 active; Vibrio harveyi JMH597 AI-2 luminescence/OD600 ratio, 9 h; hits give low values; strain lacks LuxN and CqsS sensors; 0 = neutral-control median; in the data active means activity change below about -75%, passing the limit was not always enough;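 further: luminescence divided by OD600 gain over 9 h not by final OD600 alone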
* = called active by the depositor; i = inactive; / = no result shown. Sampled rows, rich in hits. Any-hit rate of the full collection: about 4.8%.

SMILES	ALR H2O2 inh	Mot1-301 SUMO	HIF activator	AI-2 QS mod
CCN(C(=O)CN1CCCC(C)C1)c1c(N)n(Cc2ccccc2)c(=O)[nH]c1=O (stereo unspecified)	/	56	/	/
CCc1nnc(NS(=O)(=O)c2ccc(NC(=S)NC(=O)c3ccccc3)cc2)s1	96*	3	-1	16
CC(=O)NN1C(=O)/C(=C/c2ccc(C(C)C)cc2)SC1=S	98*	17	0	18
CC(C)CNC(=O)c1ccccc1N(Cc1ccccc1)S(C)(=O)=O	0	0	1	16
Cc1oc(-c2ccccc2F)nc1CS(=O)CC(=O)NC1CCCC1 (stereo unspecified)	99*	1	0	16
O=C(CN1CCOc2ccccc21)NCc1cccs1	99*	6	0	26
COc1cc(/C=N/NC(=O)c2nnn(-c3nonc3N)c2-c2cccs2)ccc1O	89*	-4	-1	5
CC(=O)CC(=O)Nc1ccn(-c2ccccc2)n1	82*	6	0	24
O=S(=O)(c1cccs1)n1cnc2ccccc21	97*	-30	0	27
Cc1cccc(N2C(=O)C(O)=C(C(=O)c3cccs3)C2c2ccccc2)n1 (stereo unspecified)	-17	3	1	16
O=C(NC1=NCCS1)c1sc2cc(F)ccc2c1Cl	99*	29	2	31
CC(=O)N(CC(C)(C)CC=C(C)C)c1ccccc1	-1	638*	0	22
Cc1c(OC(C)C(=O)NCc2ccncc2)ccc2c3c(c(=O)oc12)CCCC3 (stereo unspecified)	-2	-8	0	-6
O=C(CN1CCN(c2ccccc2O)CC1)Nc1ccnn1C1CCCC1	/	-15	/	/
CCOC(=O)c1cc2c(ccn2C)n1CC(=O)N1C(C)CCCC1C (stereo unspecified)	2	10	0	-4
O=C(O)c1cc(-n2[nH]c(=O)c3ccccc3c2=O)ccc1Cl	4	8	0	16
CC(=O)c1cccc(OCC(O)CNCC2COc3ccccc3O2)c1 (stereo unspecified)	/	2	-28	12
CCOC(=O)C1CCCN(CCC(=O)Nc2ccc(Br)c(C)c2)C1 (stereo unspecified)	14	12	-20	39
CCCCNC(=O)CS(=O)Cc1nc(-c2cccc(Cl)c2)oc1C (stereo unspecified)	100*	-11	0	17
CSc1nc(N(C)C)nc(N(C#N)CCOC(C)=O)n1	-16	656*	0	16
Cc1cc(C(=O)OCC(=O)N2CCC(C)CC2)c2ccccc2n1	-3	-7	/	/
CCC(NC(=O)Nc1ccc(O)cc1)(C(F)(F)F)C(F)(F)F	99*	-4	/	/
C[C@H]1[C@H](c2ccccc2)C[C@@H](C(=O)O)C1(C)C	5	-6	0	22
Cc1ccc(NC(=O)C2C3CCC(O3)C2C(=O)O)cc1Cl (stereo unspecified)	0	355*	-1	16
Cc1ccc(C2=NC(C)(C)N=C2SCC(=O)Nc2ccc(Cl)cc2)cc1	/	-26	0	9
SMILES	ALR H2O2 inh	Mot1-301 SUMO	HIF activator	AI-2 QS mod
COc1cc(/C=N/Nc2ccc(Cl)nn2)cc(OC)c1O	95*	60	0	-4
COc1ccc2cc3c(N)nn(C(=O)c4ccc(F)cc4)c3nc2c1	1	14	2	8
O=C(Nc1nc2c(s1)CCc1ccccc1-2)c1cccs1	-25	-2	2	-2
N#Cc1c(N)sc2c1CCCCCC2	99*	9	0	15
Cc1ccc2c(c1)c1c(n2CC(O)CNC2CCCCC2)CCCC1 (stereo unspecified)	99*	-17	0	23
Cc1ccc(NC(=O)CSc2nc3ccccc3c(=O)n2Cc2cccs2)cc1	-37	36	1	6
CCn1c(SCc2ccc(C(=O)Nc3nccs3)cc2)nnc1-c1ccc(N)cc1	82*	-16	0	5
Cc1ccc(C(=O)CSC2=C(C#N)C(c3ccco3)CC(=O)N2)c(C)c1 (stereo unspecified)	92*	-24	0	11
COc1ccc(OCC(O)CN2CCNCC2)cc1 (stereo unspecified)	-45	-5	-8	-8
NNc1nc2ccc(F)cc2s1	99*	62	2	18
Cc1ccc2oc(-c3cccc(NC(=O)Cn4cnc5c(=O)n(C)c(=O)n(C)c54)c3)nc2c1	-15	/	1	5
O=C(Nc1ccc(F)cc1)c1ccc(=O)[nH]n1	-2	-11	-3	16
O=C(NC1C2CCCC1CN(C1CC1)C2)c1ccc(Cl)cc1 (stereo unspecified)	26	-19	-2	21
Cc1cc(C)c(NC(=O)CN(C)C(C)C(=O)N2CCc3ccccc32)c(C)c1 (stereo unspecified)	-19	5	/	/
COc1ccc(-c2ccc(/C=C(\NC(=O)c3ccccc3)C(=O)N3CCOCC3)o2)cc1	98*	17	0	23
O=C(O)c1ccccc1C(=O)Nc1ccc(Oc2ccccc2)cc1	94*	13	0	6
Nc1nc(SCC(=O)OCc2ccccc2)[nH]c(=O)c1NC(=O)c1ccco1	100*	277	0	15
CC(C)NC(=S)NC(=O)/C=C/c1ccc(F)cc1	0	11	0	7
CCn1nc(C)cc1C(=O)N1CCCC(Nc2ccc(C(C)C)cc2)C1 (stereo unspecified)	/	/	1	14
CCN(Cc1ccccc1)C(=O)CCNS(=O)(=O)c1ccc2c(c1)CC(C)N2C(C)=O (stereo unspecified)	-11	7	69*	17
Cc1cnc(=O)[nH]c1SCC(=O)Nc1nccs1	97*	4	0	19
COc1cccc(C(=O)Nc2nnc(-c3cccs3)o2)c1	-12	5	1	-84*
CCN(CC)c1ccc(/C=N/NC(=O)CC(C)C)cc1	99*	146	0	-28
Cc1ccc(-c2nnc(N(C)C(=O)C3CCCO3)s2)cn1 (stereo unspecified)	-8	/	2	27
Cc1oc(-c2ccccc2F)nc1CS(=O)CC(=O)NCc1ccc(Cl)cc1 (stereo unspecified)	59	10	0	15
COc1cc(/C=C2\C(=O)NN(c3ccccc3)C2=O)ccc1OCC(N)=O	96*	20	1	18
O=C(c1ccc2ncsc2c1)N1CCN(c2ccc(O)cc2)CC1	99*	-3	0	13
Cc1cc(C)c(C)c(S(=O)(=O)N2CCN(C(=O)CNC(=O)c3ccco3)CC2)c1C	-4	-10	/	/
CCc1nn(C)c(-c2n[nH]c(=S)n2N)c1Cl	91*	10	0	14
COC(=O)c1ccc(N2NC(=O)/C(=C/c3ccc(OC)c(OC)c3)C2=O)cc1	12	8	-1	39
